Test results as given in PubChem BioAssay AID1159580 (chemical genetic matrix, 2015).
Several values for one entry are separate records, joined by “and”; a condition that tells them apart may be missing. Equal values may be shown once. About 2,000 (36%) of roughly 5,500 compounds were called active. Roughly 18% stayed inconclusive and do not appear here. Rule as the data show it: active = normalized growth mostly below about 0.91 (no sharp cut-off); inconclusive = no clear call, values can overlap the other calls; inactive = mostly above about 0.92. The list shows a part of the results.

Assay: chemical genetic growth profiling, strain panel (AID 1159580);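 also: tested at 20 µM; growth read once vehicle control cultures reached saturation at 30 °C; 1 = growth at the plate median or of vehicle wells; lower values mean less growth of the strain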
Conditions: S. cerevisiae deletion strains, growth OD

Measured: normalized growth

CNc1ccccc1C(=O)N1CCc2c([nH]c3ccccc23)C1=O
inactive: locus YAL021C, strain ccr4, stronger effect = lower value 0.962 | locus YAL026C, strain drs2, stronger effect = lower value 1 | locus YAL030W, strain snc1, stronger effect = lower value 0.995 | locus YBL061C, strain skt5, stronger effect = lower value 1 | locus YBR009C, strain hhf1, stronger effect = lower value 0.981 | locus YBR021W, strain FUR4, stronger effect = lower value 0.954 | locus YBR023C, strain chs3, stronger effect = lower value 1 | locus YBR171W, strain sec66, stronger effect = lower value 0.991 | locus YBR229C, strain ROT2, stronger effect = lower value 1.01 | locus YBR231C, strain swc5, stronger effect = lower value 0.996 | locus YBR279W, strain paf1, stronger effect = lower value 0.992 | locus YCL011C, strain gbp2, stronger effect = lower value 0.983 | locus YCL016C, strain dcc1, stronger effect = lower value 0.981 | locus YCL029C, strain bik1, stronger effect = lower value 0.996 | locus YCL069W, strain vba3, stronger effect = lower value 0.987 | locus YCR088W, strain abp1, stronger effect = lower value 1 | locus YDL005C, strain med2, stronger effect = lower value 0.997 | locus YDL035C, strain GPR1, stronger effect = lower value 0.995 | locus YDL040C, strain nat1, stronger effect = lower value 0.99 | locus YDL074C, strain BRE1, stronger effect = lower value 0.976 | locus YDL101C, strain DUN1, stronger effect = lower value 1.02 | locus YDL185W, strain tfp1, stronger effect = lower value 0.996 | locus YDL192W, strain arf1, stronger effect = lower value 0.975 | locus YDR001C, strain nth1, stronger effect = lower value 0.98 | locus YDR069C, strain doa4, stronger effect = lower value 0.966 | locus YDR101C, strain arx1, stronger effect = lower value 0.964 | locus YDR137W, strain rgp1, stronger effect = lower value 0.991 | locus YDR159W, strain sac3, stronger effect = lower value 1.03 | locus YDR162C, strain NBP2, stronger effect = lower value 1.01 | locus YDR195W, strain ref2 1.01 | locus YDR297W, strain sur2, stronger effect = lower value 1 | locus YDR318W, strain mcm21, stronger effect = lower value 0.997 | locus YDR334W, strain swr1, stronger effect = lower value 0.991 | locus YDR335W, strain msn5, stronger effect = lower value 0.996 | locus YDR388W, stronger effect = lower value 0.979 | locus YDR392W, strain spt3, stronger effect = lower value 0.908 | locus YDR502C, strain sam2, stronger effect = lower value 0.967 | locus YEL003W, strain gim4, stronger effect = lower value 0.987 | locus YEL037C, strain rad23, stronger effect = lower value 0.992 | locus YEL061C, strain CIN8 (second series), stronger effect = lower value 0.989 | locus YEL061C, strain CIN8, stronger effect = lower value 1.01 | locus YER015W, strain faa2, stronger effect = lower value 0.992 | locus YER016W, strain bim1, stronger effect = lower value 0.985 | locus YER110C, stronger effect = lower value 0.986 | locus YER111C, strain swi4, stronger effect = lower value 1 | locus YER155C, strain BEM2 (second series), stronger effect = lower value 1.01 | locus YER155C, strain BEM2, stronger effect = lower value 0.997 | locus YER167W, strain BCK2, stronger effect = lower value 1 | locus YFR010W, strain ubp6, stronger effect = lower value 0.965 | locus YGL078C, strain dbp3, stronger effect = lower value 0.971 | locus YGL086W, strain mad1, stronger effect = lower value 0.964 | locus YGL167C, strain pmr1, stronger effect = lower value 0.98 | locus YGL173C, strain kem1, stronger effect = lower value 0.997 | locus YGL227W, strain vid30, stronger effect = lower value 1 | locus YGL240W, strain doc1, stronger effect = lower value 1 | locus YGL248W, strain PDE1, stronger effect = lower value 1.02 | locus YGL253W, strain hxk2, stronger effect = lower value 0.989 | locus YGR078C, strain PAC10, stronger effect = lower value 1.01 | locus YGR135W, strain pre9, stronger effect = lower value 1 | locus YGR229C, strain SMI1, stronger effect = lower value 1 | locus YGR252W, strain gcn5, stronger effect = lower value 0.924 | locus YHR013C, strain ard1, stronger effect = lower value 0.958 | locus YHR027C, strain rpn1, stronger effect = lower value 0.991 | locus YHR030C, strain SLT2, stronger effect = lower value 1.01 and 0.995 | locus YHR079C, strain IRE1 (second series), stronger effect = lower value 0.981 | locus YHR079C, strain IRE1, stronger effect = lower value 0.986 | locus YHR094C, strain hxt1, stronger effect = lower value 0.984 | locus YHR129C, strain ARP1, stronger effect = lower value 1.01 | locus YHR142W, strain chs7, stronger effect = lower value 0.975 | locus YHR200W, strain rpn10, stronger effect = lower value 0.987 | locus YIL066C, strain RNR3, stronger effect = lower value 1.01 | locus YIL073C, strain SPO22, stronger effect = lower value 0.957 | locus YIL125W, strain kgd1, stronger effect = lower value 0.968 | locus YIR030C, strain dcg1, stronger effect = lower value 0.975 | locus YJL092W, strain hpr5, stronger effect = lower value 0.991 | locus YJL095W, strain BCK1 (second series), stronger effect = lower value 1.01 | locus YJL095W, strain BCK1, stronger effect = lower value 1.01 and 1.06 | locus YJL115W, strain asf1, stronger effect = lower value 0.976 | locus YJL129C, strain trk1, stronger effect = lower value 0.982 | locus YJL134W, strain LCB3, stronger effect = lower value 1.01 | locus YJL154C, strain vps35, stronger effect = lower value 0.989 | locus YJL164C, strain tpk1, stronger effect = lower value 0.963 | locus YJL166W, strain qcr8, stronger effect = lower value 0.992 | locus YJL168C, strain set2, stronger effect = lower value 0.989 | locus YJL187C, strain SWE1 (second series), stronger effect = lower value 1 | locus YJL187C, strain SWE1, stronger effect = lower value 0.981 | locus YJR043C, strain POL32, stronger effect = lower value 0.986 | locus YJR066W, strain TOR1, stronger effect = lower value 0.94 | locus YJR075W, strain HOC1, stronger effect = lower value 1 | locus YKL009W, strain mrt4, stronger effect = lower value 0.949 | locus YKL068W, stronger effect = lower value 1 | locus YKL085W, strain MDH1 (second series), stronger effect = lower value 0.994 | locus YKL085W, strain MDH1, stronger effect = lower value 0.994 | locus YKL160W, strain elf1, stronger effect = lower value 0.973 | locus YKR001C, strain vps1, stronger effect = lower value 0.941 | locus YKR026C, strain gcn3, stronger effect = lower value 1.01 | locus YKR091W, strain srl3, stronger effect = lower value 0.989 | locus YLL001W, strain dnm1, stronger effect = lower value 0.982 | locus YLL026W, stronger effect = lower value 1 | locus YLL041C, strain sdh2, stronger effect = lower value 1 | locus YLR027C, strain aat2, stronger effect = lower value 0.995 | locus YLR039C, strain RIC1, stronger effect = lower value 0.812 | locus YLR058C, strain SHM2, stronger effect = lower value 1.01 | locus YLR102C, strain apc9, stronger effect = lower value 0.977 | locus YLR113W, strain HOG1, stronger effect = lower value 1.1 | locus YLR221C, strain rsa3, stronger effect = lower value 1.01 | locus YLR258W, strain gsy2, stronger effect = lower value 0.993 | locus YLR262C, strain YPT6 (second series), stronger effect = lower value 0.975 | locus YLR262C, strain YPT6, stronger effect = lower value 0.823 | locus YLR268W, strain sec22, stronger effect = lower value 0.954 | locus YLR320W, strain mms22, stronger effect = lower value 1 | locus YLR330W, strain CHS5, stronger effect = lower value 1.01 | locus YLR342W, strain FKS1 (second series), stronger effect = lower value 0.998 | locus YLR342W, strain FKS1, stronger effect = lower value 0.991 | locus YLR357W, strain rsc2, stronger effect = lower value 0.973 | locus YLR370C, strain arc18, stronger effect = lower value 0.998 | locus YLR371W, strain rom2, stronger effect = lower value 0.986 | locus YLR384C, strain iki3, stronger effect = lower value 1.02 | locus YLR418C, strain cdc73, stronger effect = lower value 0.917 | locus YML016C, strain PPZ1, stronger effect = lower value 1.02 | locus YML032C, strain rad52, stronger effect = lower value 0.989 | locus YML120C, strain ndi1, stronger effect = lower value 0.983 | locus YML124C, strain tub3, stronger effect = lower value 0.985 | locus YMR058W, strain fet3, stronger effect = lower value 0.994 | locus YMR078C, strain ctf18, stronger effect = lower value 0.986 | locus YMR125W, strain sto1, stronger effect = lower value 0.965 | locus YMR129W, stronger effect = lower value 0.988 | locus YMR205C, strain PFK2, stronger effect = lower value 0.984 | locus YMR223W, strain ubp8, stronger effect = lower value 1 | locus YMR231W, strain pep5, stronger effect = lower value 0.999 | locus YMR263W, strain SAP30, stronger effect = lower value 1.01 | locus YMR307W, strain GAS1, stronger effect = lower value 0.949 | locus YNL067W, strain RPL9B, stronger effect = lower value 1.01 | locus YNL071W, strain lat1, stronger effect = lower value 0.993 | locus YNL153C, strain GIM3, stronger effect = lower value 1.01 | locus YNL183C, strain NPR1, stronger effect = lower value 1.01 | locus YNL209W, strain ssb2, stronger effect = lower value 0.985 | locus YNL233W, strain BNI4, stronger effect = lower value 0.996 | locus YNL248C, strain rpa49, stronger effect = lower value 0.986 | locus YNL250W, strain rad50, stronger effect = lower value 1 | locus YNL271C, strain bni1, stronger effect = lower value 0.989 | locus YNL298W, strain CLA4, stronger effect = lower value 0.977 | locus YNL307C, strain MCK1, stronger effect = lower value 0.985 | locus YNL322C, strain KRE1 (second series), stronger effect = lower value 1 | locus YNL322C, strain KRE1, stronger effect = lower value 1.01 | locus YNR049C, strain mso1, stronger effect = lower value 0.989 | locus YNR052C, strain pop2, stronger effect = lower value 1.02 | locus YOL006C, strain TOP1, stronger effect = lower value 0.974 | locus YOL012C, strain htz1 0.736 | locus YOL147C, strain pex11, stronger effect = lower value 0.979 | locus YOR001W, strain rrp6, stronger effect = lower value 1.01 | locus YOR061W, strain CKA2, stronger effect = lower value 1.01 | locus YOR069W, strain VPS5, stronger effect = lower value 1.01 | locus YOR070C, strain gyp1, stronger effect = lower value 0.985 | locus YOR080W, strain dia2, stronger effect = lower value 1 | locus YOR083W, strain WHI5, stronger effect = lower value 0.967 | locus YOR106W, strain vam3, stronger effect = lower value 0.924 | locus YOR136W, strain idh2, stronger effect = lower value 0.974 | locus YOR144C, strain elg1, stronger effect = lower value 0.979 | locus YOR184W, strain ser1, stronger effect = lower value 0.979 | locus YOR231W, strain MKK1, stronger effect = lower value 1.01 | locus YOR265W, strain rbl2, stronger effect = lower value 1 | locus YOR270C, strain vph1, stronger effect = lower value 0.979 | locus YOR290C, strain snf2, stronger effect = lower value 0.944 | locus YOR316C, strain cot1, stronger effect = lower value 0.982 | locus YPL051W, strain arl3, stronger effect = lower value 0.982 | locus YPL055C, strain LGE1, stronger effect = lower value 0.991 | locus YPL078C, strain atp4, stronger effect = lower value 0.973 | locus YPL106C, strain sse1, stronger effect = lower value 0.997 | locus YPL240C, strain hsp82, stronger effect = lower value 0.986 | locus YPL241C, strain CIN2, stronger effect = lower value 1 | locus YPL256C, strain CLN2, stronger effect = lower value 1 | locus YPR119W, strain clb2, stronger effect = lower value 0.978 | locus YPR141C, strain kar3, stronger effect = lower value 0.994 | locus YPR163C, strain tif3, stronger effect = lower value 0.99 | locus YPR167C, strain met16, stronger effect = lower value 0.989 | strain wtn01, stronger effect = lower value 0.961
